This is a sample that favours compounds with a hit; in the whole collection about 9.5% have one here.
RE007 growth inh: less growth of the S. pombe RE007 Vpr strain; AID 651644; actives 0.21% (n = 360,000); S. pombe RE007 Vpr strain, BacTiter-Glo ATP luminescence, 24 h; Potency, µM (titrated, usually from 92.2 µM), for the others: top-dose activity change, negative = less growth, most hits filed as inhibitors; active means well fitted falling curve with a large enough effect; inconclusive means small, poorly fitted or top-dose-only effect; inactive means no such curve, though single readings can be large or run the other way; further: on the % scale 0 is the no-effect control and ±100 the full control effect; nearly all actives have a fitted effect of over 50% in size
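Fission yeast RE007 carrying one integrated HIV-1 vpr copy, seeded at OD 0.01 in PMG+AL medium with 23 nL pinned compound. Grown 24 h at 30 degrees; viability read by BacTiter-Glo luminescence after 5 min.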
Pf growth 96h: P. falciparum growth inhibition at 96 hours; AID 504834; Potency, µM (series often up to 28.7 µM), for the others: at the highest dose activity change, negative = inhibition, actives largely listed as inhibitors; P. falciparum luciferase reporter growth, 96 h; actives 6.9% (n = 320,000); active means well fitted inhibition curve with a large enough effect; inconclusive means small, poorly fitted or top-dose-only effect, or another doubt; inactive means no such curve, though single readings can be large or run the other way; further: on the % scale 0 is the no-effect control and ±100 the full control effect
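Cell-based qHTS: luciferase-tagged P. falciparum in erythrocytes (2% hematocrit, 0.05% parasitemia final) incubated with compounds for 96 hours, 37 C, 5% CO2; luciferase detection reagent then added and luminescence measured.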
Pf growth 48h: inhibits P. falciparum growth in the first generation, 48 h | actives 5.9% (n = 310,000) | P. falciparum luciferase growth in erythrocytes, 48 h | Potency, µM (titrated, usually from 28.7 µM), inactives show at the highest dose activity change, negative = inhibition, usual class: inhibitors; active means well fitted inhibition curve with a large enough effect; inconclusive means small, poorly fitted or top-dose-only effect, or another doubt; inactive means no such curve, though single readings can be large or run the other way; further: on the % scale 0 is the no-effect control and ±100 the full control effect
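Erythrocytes infected with P. falciparum carrying an integrated firefly luciferase reporter (2% hematocrit, 0.1% parasitemia final) were exposed to compounds in RPMI 1640 with 0.5% Albumax at 37 C, 5% CO2. Growth inhibition was scored as reduced luminescence.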
NS1 function inh: influenza NS1 inhibition. Potency, µM (series often up to 46.1 µM), for inactives: at the highest dose activity, positive = more growth. actives 0.4% (n = 270,000); further: actives are rising curves; nearly all actives have a fitted effect of over 50% in size
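Recovery from NS1-induced slow growth read by OD600 in budding yeast switched to galactose assay medium (pH 6.0, -URA) at 1:100 dilution. Compound 23 nl per well; the matching strain lacking NS1 serves as control.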
SARS PLP yeast: inhibitors of SARS-CoV papain-like protease in yeast | S. cerevisiae expressing SARS-CoV PLpro, growth rescue | Potency, µM (doses to about 32.9 µM), for the others: top-dose activity, positive = growth rescue, usual class: activators | actives 0.19% (n = 330,000) | AID 485353; further: 0% is about no effect; nearly all actives have a fitted effect of over 55% in size
* hit, by the source's call; ! = not confirmed by another sample. Unless noted, the call rests on the fitted dose curve. Potency means the concentration at half of the fitted maximal effect.

For CCCCCN(C(=O)CCC(=O)OCC(=O)c1ccc(C(C)CC)cc1)c1c(N)n(CCCC)c(=O)[nH]c1=O (configuration not stated) the results were RE007 growth inh -12%, Pf growth 96h inconclusive, Pf growth 48h 10µM* and SARS PLP yeast 2%.
For C#CCOCCOCCOCCNc1nc(N2CCN(C(=O)[C@H]([C@@H](C)O)n3cc(CCCCN)nn3)CC2)nc(N2CCN(C(=O)[C@H]([C@@H](C)CC)n3cc(CCCN=C(N)N)nn3)CC2)n1 the results were RE007 growth inh -10%, Pf growth 96h 4.7µM*, Pf growth 48h inconclusive, NS1 function inh 12% and SARS PLP yeast 5%.
For COc1ccccc1Cc1c(-c2ccco2)nc2ccc(Br)cn12 the results were RE007 growth inh -23%.
`CSc1nc(N)n2nc(-c3ccccc3)cc2n1` gave RE007 growth inh -28%, Pf growth 96h 170%, Pf growth 48h 346%, NS1 function inh -3% and SARS PLP yeast -1%.
`O=C(NN=C1CCCC1)c1ccc(O)cc1O` gave RE007 growth inh 7%, Pf growth 96h 13µM*, Pf growth 48h -10%, NS1 function inh 21% and SARS PLP yeast -4%.
For COc1ccc(/C=N/Nc2cc(C)nc3ccc(Br)cc23)cc1 the results were RE007 growth inh -3%, Pf growth 96h 0.47µM*, Pf growth 48h 0.26µM*, NS1 function inh -11% and SARS PLP yeast -2%.
For Cc1sc2ncnc(NCC3(N4CCOCC4)CCCCC3)c2c1C the results were RE007 growth inh 5%, Pf growth 96h 1.9µM*, NS1 function inh 11% and SARS PLP yeast 2%.
Screening CCOC(=O)c1ccc(Cn2cnc3ccccc3c2=O)cc1 returned RE007 growth inh 17%, Pf growth 96h 13µM*, Pf growth 48h -12%, NS1 function inh -5% and SARS PLP yeast 1%.
`CCS(=O)(=O)N1CCC(C(=O)Oc2ccccc2OC)CC1` gave RE007 growth inh 2%, Pf growth 96h 13µM*, Pf growth 48h 5%, NS1 function inh 10% and SARS PLP yeast 3%.
Screening Cc1ccc(S(=O)(=O)Nc2c(C)cc(C)nc2Cl)cc1 returned RE007 growth inh -10%, Pf growth 96h 2.6µM*, Pf growth 48h 24%, NS1 function inh -3% and SARS PLP yeast 0%.
Screening CCN1C(=O)[C@H]2[C@@H](c3ccc(-c4cccc(Cl)c4)c(OC)c3)N3CCCC[C@@]3(C(=O)OC)[C@H]2C1=O returned RE007 growth inh -1% and SARS PLP yeast 0%.
For COc1cccc(NC(=O)CN2CCN(S(=O)(=O)c3ccc(F)cc3)CC2)c1 the results were RE007 growth inh 2%, Pf growth 48h 8%, NS1 function inh 3% and SARS PLP yeast 1%.
Screening N#Cc1c(Cl)nsc1NN returned RE007 growth inh inconclusive, Pf growth 96h 265%, Pf growth 48h 1% and SARS PLP yeast -14%.
Screening COC(=O)c1ccc(C2C(C(=O)c3cc4ccccc4o3)=C(O)C(=O)N2c2cc(C)on2)cc1 (configuration not stated) returned RE007 growth inh 1%, Pf growth 96h 7.4µM*, Pf growth 48h 9.3µM*, NS1 function inh 16% and SARS PLP yeast 0%.
For Cc1ccc(CSCc2ccc(C(=O)NC3CCCC3)o2)cc1 the results were RE007 growth inh 215%, Pf growth 96h -5%, Pf growth 48h inconclusive and SARS PLP yeast -4%.
O=C(COC(=O)c1c(Cl)cccc1Cl)Nc1cc(Cl)ccc1Oc1ccccc1 was read as RE007 growth inh 16%, Pf growth 96h inconclusive, Pf growth 48h 13µM*, NS1 function inh 11% and SARS PLP yeast -1%.
`Cc1ccccc1OCCSCc1nc2ccccc2[nH]1` gave RE007 growth inh inconclusive, Pf growth 96h 13µM*, Pf growth 48h inconclusive, NS1 function inh -36% and SARS PLP yeast -52%.
Screening Cc1oc(-c2ccccc2F)nc1CS(=O)CC(=O)NCc1ccc(Cl)cc1 (configuration not stated) returned RE007 growth inh -7%, Pf growth 96h 18%, Pf growth 48h 15%, NS1 function inh inconclusive and SARS PLP yeast -2%.
For CC1(C)CC(=O)C=C(c2cccc(Cl)c2O)C1 the results were RE007 growth inh -3%, Pf growth 96h inconclusive, Pf growth 48h inconclusive and SARS PLP yeast 2%.
Screening COc1cccc(N2CCN(C(=O)c3ccc(OC)c(S(=O)(=O)NC4CC4)c3)CC2)c1 returned RE007 growth inh -4%.
`Cc1noc(C)c1COc1ccccc1C(=O)N1CCN(S(=O)(=O)c2ccccc2C(F)(F)F)CC1` gave RE007 growth inh -22%, Pf growth 96h inconclusive, Pf growth 48h 15µM* and SARS PLP yeast 6%.
COc1cc(CNC(C)(C)CO)ccc1OCC(=O)NC(C)(C)C was read as RE007 growth inh 9%, Pf growth 96h 7%, Pf growth 48h -2%, NS1 function inh -2% and SARS PLP yeast 17%.
`Cc1ccc(N(C(=O)Cn2nnc(-c3ccc(F)cc3)n2)C(CC(C)C)C(=O)NCC2CCCO2)cc1` (configuration not stated) gave RE007 growth inh -5%, Pf growth 96h inconclusive, Pf growth 48h 13µM*, NS1 function inh -15% and SARS PLP yeast 0%.
For CCN1C(=O)[C@@H]2[C@@H](c3ccc(-c4ccc5c(c4)OCO5)c(OC)c3)N3CCCC[C@@]3(C(=O)OC)[C@@H]2C1=O the results were RE007 growth inh 2%, Pf growth 96h 12µM*, Pf growth 48h 4.7µM* and SARS PLP yeast 8%.
Cc1nc(C)c(-c2csc(NCc3ccco3)n2)s1 was read as RE007 growth inh -27%, Pf growth 96h 7%, Pf growth 48h 26%, NS1 function inh -18% and SARS PLP yeast -18%.
For O=C(/C=C/c1ccccc1)N1CCOCC1 the results were RE007 growth inh -7%, Pf growth 96h 3.3µM*, Pf growth 48h 18%, NS1 function inh -3% and SARS PLP yeast -2%.
Screening O=S(=O)(c1ccc(Br)c2nsnc12)N1CCOCC1 returned RE007 growth inh -1%, Pf growth 96h 9.3µM*, Pf growth 48h -17%, NS1 function inh 2% and SARS PLP yeast 0%.
c1csc(C(c2nnnn2C2CCCCC2)N2CCCC3(CCCCC3)C2)c1 (configuration not stated) was read as RE007 growth inh -6%, Pf growth 96h inconclusive, Pf growth 48h 2.6µM*, NS1 function inh 9% and SARS PLP yeast 23%.
CCOC(=O)c1sc2nc(N3CCOCC3)c3c(c2c1N)CCCC3 was read as RE007 growth inh -9%, Pf growth 96h 1µM*, Pf growth 48h 28%, NS1 function inh -8% and SARS PLP yeast 1%.

Bioassay records: PubChem, National Center for Advancing Translational Sciences (NCATS)
